From PubChem BioAssay (Tox21)
Where “and” joins values, the source holds several entries; their conditions need not be identical. Identical values can stand only once. Results filed as inconclusive are left out. Where a structure was tested more than once in an assay, its records may differ in their call. Calls of active or inactive are those of the source. Unless noted, the call rests on the fitted dose curve; in most records, active means well fitted curve in the direction sought with a large enough effect in the repeat runs; inconclusive means weak or mixed curves; inactive means no such curve, though single readings can be large; an effect the other way counts as inactive or inconclusive.

How the values were obtained:
[1] = qHTS assay to identify small molecule antagonists of the thyroid receptor (TR) signaling pathway (AID 743065); further: series mostly up to about 70 µM; nearly all actives have a fitted effect of over 55% in size
Procedure, shortened: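 GH3.TRE-Luc rat pituitary cells (two TREs driving luciferase) were dosed with compound, then stimulated with 1 nM T3 (final) for 23.5 h at 37 C. ONE-Glo luminescence was the read-out, with CellTiter-Fluor fluorescence as the cytotoxicity counter-screen.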

[2] = system: thyroid hormone receptor (rat, GH3 cells); assay: qHTS assay to identify small molecule agonists of the thyroid receptor (TR) signaling pathway (AID 743066; calls by dose curve; further: potency means the concentration at half of the fitted maximal effect)
[3] = molecular target: Estrogen receptor (Homo sapiens) (UniProt P03372); assay: qHTS assay to identify small molecule antagonists of the estrogen receptor alpha (ER-alpha) signaling pathway (AID 743069; active means well fitted curve in the direction sought with a large enough effect in the signal ratio in the repeat runs, not every such curve was filed as active; the % refers to the signal ratio)
Estrogen receptor (Homo sapiens), sequence (P03372 whole entry, looked up): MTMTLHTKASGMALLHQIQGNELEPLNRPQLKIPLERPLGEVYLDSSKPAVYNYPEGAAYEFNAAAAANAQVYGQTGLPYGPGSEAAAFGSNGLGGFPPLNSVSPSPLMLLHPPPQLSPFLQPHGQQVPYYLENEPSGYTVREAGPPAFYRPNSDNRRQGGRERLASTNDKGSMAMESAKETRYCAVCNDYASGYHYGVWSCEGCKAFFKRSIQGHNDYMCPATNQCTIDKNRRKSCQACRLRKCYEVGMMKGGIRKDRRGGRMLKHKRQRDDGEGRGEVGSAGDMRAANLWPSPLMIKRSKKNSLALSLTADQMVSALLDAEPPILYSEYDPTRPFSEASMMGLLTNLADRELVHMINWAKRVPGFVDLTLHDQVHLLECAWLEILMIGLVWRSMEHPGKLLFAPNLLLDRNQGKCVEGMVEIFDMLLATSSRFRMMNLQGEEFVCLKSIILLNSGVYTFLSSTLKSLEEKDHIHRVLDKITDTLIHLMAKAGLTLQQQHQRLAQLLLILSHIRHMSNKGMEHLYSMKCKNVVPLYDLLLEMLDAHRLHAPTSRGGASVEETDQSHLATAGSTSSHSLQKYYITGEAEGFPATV
Procedure, shortened: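 HEK293 ER-alpha-UAS-bla GripTite cells, held overnight in 2% charcoal-stripped FBS, 5,000 cells/well, preincubated 4 h, then compound plus 17beta-estradiol for 18 h at 37C. Beta-lactamase read by LiveBLAzer B/G FRET substrate, 2 h at room temperature.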

[4] = qHTS assay to identify small molecule antagonists of the estrogen receptor alpha (ER-alpha) signaling pathway - cell viability counter screen (AID 743074; calls by dose curve;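 further: HEK293 cells carrying ER-alpha-UAS-bla reporter stimulated with 17beta-estradiol; nearly all actives have a fitted effect of over 45% in size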)
[5] = molecular target: Estrogen receptor (Homo sapiens) (UniProt P03372); assay: qHTS assay to identify small molecule agonists of the estrogen receptor alpha (ER-alpha) signaling pathway (AID 743075; calls by dose curve)
[6] = molecular target: Estrogen receptor (Homo sapiens) (UniProt P03372); assay: qHTS assay to identify small molecule agonists of the estrogen receptor alpha (ER-alpha) signaling pathway using the BG1 cell line (AID 743079); further: nearly all actives have a fitted effect of over 20% in size; further: potency means the concentration at half of the fitted maximal effect
[7] = qHTS assay to identify small molecule antagonists of the estrogen receptor alpha (ER-alpha) signaling pathway using the BG1 cell line (AID 743080; calls by dose curve;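 further: BG1 cells stimulated with 17beta-estradiol alongside compound; series mostly up to about 70 µM; nearly all actives have a fitted effect of over 25% in size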)
Procedure, shortened: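 After 5 days in phenol-red-free 10% charcoal-stripped FBS medium, BG1-Luc-4E2 cells were seeded, left 24 h at 37 C, co-treated with compounds and 17beta-estradiol for 21.5 h, then assayed for viability and luciferase.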

[8] = qHTS assay to identify small molecule antagonists of the estrogen receptor alpha (ER-alpha) signaling pathway using the BG1 cell line - cell viability counter screen (AID 743081);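 further: compound given together with 17beta-estradiol as the ER stimulus; series mostly up to about 70 µM; nearly all actives have a fitted effect of over 45% in size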
Aromatase (Homo sapiens) = Aromatase (Homo sapiens) (UniProt P11511); assay: qHTS assay to identify aromatase inhibitors (AID 743083); further: series mostly up to about 70 µM; nearly all actives have a fitted effect of over 55% in size
Aromatase (Homo sapiens), sequence (P11511 whole entry, looked up): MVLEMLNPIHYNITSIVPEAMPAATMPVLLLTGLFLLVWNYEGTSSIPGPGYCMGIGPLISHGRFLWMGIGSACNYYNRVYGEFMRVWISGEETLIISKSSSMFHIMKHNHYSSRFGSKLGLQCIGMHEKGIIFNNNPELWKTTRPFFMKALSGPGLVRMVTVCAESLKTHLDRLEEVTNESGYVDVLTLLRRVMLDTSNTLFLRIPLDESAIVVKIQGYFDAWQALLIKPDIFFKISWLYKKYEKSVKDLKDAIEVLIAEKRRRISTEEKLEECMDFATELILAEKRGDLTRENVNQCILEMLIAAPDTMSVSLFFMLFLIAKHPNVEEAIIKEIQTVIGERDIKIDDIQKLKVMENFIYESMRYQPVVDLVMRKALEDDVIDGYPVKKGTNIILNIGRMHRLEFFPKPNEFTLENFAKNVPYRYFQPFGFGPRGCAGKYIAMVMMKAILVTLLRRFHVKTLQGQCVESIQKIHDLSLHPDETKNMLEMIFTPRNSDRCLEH

[9] = qHTS assay to identify small molecule antagonists of the thyroid receptor (TR) signaling pathway - cell viability counter screen (AID 743064); further: nearly all actives have a fitted effect of over 50% in size; further: potency means the concentration at half of the fitted maximal effect
Procedure, shortened: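 Rat GH3 pituitary tumor cells stably expressing two TR response elements driving luciferase were plated, rested 4 h, then dosed with library compounds and T3 (1 nM final). After 23.5 h at 37 °C, CellTiter-Fluor was added for 30 min and fluorescence recorded.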

Measured: Potency

N#CN=C(N)N
inactive: [1] | [2] | [3] | [4] | [5] | [6] | [7] | [8] | Aromatase (Homo sapiens)

Cc1cccc(N)c1
inactive: [1] | [2] | [3] | [4] | [5] | [6] | [7] | [8]

OCCCCO
inactive: [9] | [1] | [2] | [4] | [8] | Aromatase (Homo sapiens)

CN1C(=O)CCS(=O)(=O)C1c1ccc(Cl)cc1 (stereo not given)
inactive: [9] | [1] | [2] | [4] | [8] | Aromatase (Homo sapiens)

COc1cc(-c2ccc(N)c(OC)c2)ccc1N
inactive and 52 µM (active): [9]
inactive: [2] | [4] | [8] | Aromatase (Homo sapiens)

CC(C)(C)C(=O)CCl
inactive: [9] | [3] | [4] | [5] | [6] | [7] | [8] | Aromatase (Homo sapiens)

OCC(O)CCl (stereo not given)
inactive: [1] | [2] | [3] | [4] | [5] | [6] | [7] | [8] | Aromatase (Homo sapiens)

COC(=O)Nc1cccc(OC(=O)Nc2cccc(C)c2)c1
inactive: [9] | [1] | [2] | [4] | [8] | Aromatase (Homo sapiens)

NNc1ccccc1
inactive: [9] | [2] | [4] | [8] | Aromatase (Homo sapiens)

CC(C)c1cccc(C(C)C)c1O
inactive: [1] | [2] | [3] | [4] | [5] | [6] | [7] | [8] | Aromatase (Homo sapiens)

CN(C)C(=O)Cl
inactive: [1] | [2] | [3] | [4] | [5] | [6] | [7] | [8] | Aromatase (Homo sapiens)

Clc1cnc(Oc2ccc(Oc3ncc(Cl)cc3Cl)cc2)c(Cl)c1
inactive: [9] | [1] | [2] | [4] | [8] | Aromatase (Homo sapiens)

ClCCOCCCl
inactive: [9] | [1] | [2] | [4] | [8] | Aromatase (Homo sapiens)

C/C=C/c1ccc2c(c1)OCO2
inactive: [9] | [1] | [2] | [4] | [8] | Aromatase (Homo sapiens)

Cc1cccc(N)c1C
inactive: [1] | [2] | [3] | [4] | [5] | [6] | [7] | [8] | Aromatase (Homo sapiens)

Cc1ccc(N=C=O)cc1N=C=O
inactive: [9] | [1] | [2] | [4] | [8] | Aromatase (Homo sapiens)

ClC(Cl)c1ccccc1
inactive: [1] | [2] | [3] | [4] | [5] | [6] | [7] | [8] | Aromatase (Homo sapiens)

CC(=O)C1CCOC1=O (stereo not given)
inactive: [9] | [1] | [2] | [4] | [8] | Aromatase (Homo sapiens)

COC(C)(C)CCCC(C)C/C=C/C(C)=C/C(=O)OC(C)C (stereo not given)
inactive: [9] | [1] | [2] | [4] | [8] | Aromatase (Homo sapiens)

OC[C@@H](O)[C@H]1O[C@@H]2O[C@H](C(Cl)(Cl)Cl)O[C@@H]2[C@H]1O
inactive: [1] | [2] | [3] | [4] | [5] | [6] | [7] | [8] | Aromatase (Homo sapiens)

Cc1cc(O)ccc1Cl
inactive and 27.3 µM (active): [2]
inactive and 62.2 µM (active): [6]
inactive: [1] | [3] | [4] | [5] | [7] | [8] | Aromatase (Homo sapiens)

CN(C)C(=O)C(c1ccccc1)c1ccccc1
inactive: [9] | [1] | [2] | [4] | [8] | Aromatase (Homo sapiens)

c1ccc2c(c1)CCCC2
inactive: [1] | [2] | [3] | [4] | [5] | [6] | [7] | [8] | Aromatase (Homo sapiens)

O=C(O)c1cc(Oc2ccc(C(F)(F)F)cc2Cl)ccc1[N+](=O)[O-]
inactive: [9] | [1] | [2] | [4] | [8] | Aromatase (Homo sapiens)

CC[N+](=O)[O-]
inactive: [9] | [1] | [2] | [4] | [8] | Aromatase (Homo sapiens)

N#Cc1ccccn1
inactive: [1] | [2] | [3] | [4] | [5] | [6] | [7] | [8] | Aromatase (Homo sapiens)

O=S(=O)(O)OOS(=O)(=O)O
inactive: [9] | [1] | [2] | [4] | [8] | Aromatase (Homo sapiens)

CN(C)C(=O)Nc1cccc(C(F)(F)F)c1
inactive: [9] | [1] | [2] | [4] | [8] | Aromatase (Homo sapiens)

C[C@]12CC[C@H](O)CC1=CC[C@@H]1[C@@H]2CC[C@]2(C)C(=O)CC[C@@H]12
inactive: [9] | [1] | [2] | [4] | [8] | Aromatase (Homo sapiens)

CCNc1nc(Cl)nc(NC(C)C)n1
inactive: [1] | [2] | [3] | [4] | [5] | [6] | [7] | [8] | Aromatase (Homo sapiens)
